In PubChem BioAssay AID686978 (National Center for Advancing Translational Sciences (NCATS), 2013):
Hit rate of the full screen: of about 420,000 compounds, about 64,000 (15%) were called active. About 27% were inconclusive and are not listed. A selection follows. A number with no mark means an inactive call. Calls come from the whole dose curve; as a rule, active = well fitted inhibition curve with a large enough effect; inconclusive = small, poorly fitted or top-dose-only effect; inactive = flat fitted curve, though single readings scatter.

Assay: qHTS for Inhibitors of human tyrosyl-DNA phosphodiesterase 1 (TDP1): qHTS in cells in absence of CPT; note: nearly all actives have a fitted effect of over 55% in size
Conditions: DT40 Tdp1-/- hTDP1 cells, no CPT, ATP luminescence, 48 h; activity change, negative = growth inhibition: at 46.2 µM (top of the series)
In short: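 Cells were dispensed at 400 per well, compounds added by pin tool, plates incubated ≥48 hr at 37 °C, then CellTiter-Glo added for 30 min at room temperature before luminescence reading. Line: DT40 Tdp1-/- complemented with hTDP1; camptothecin omitted.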
% is set by controls: 0 for no effect and ±100 for the full control effect; potency is the fitted concentration of half-maximal effect.

Structure (SMILES)	activity change, negative = growth inhibition	Potency
O=C1C(c2[nH]c3ccccc3c2O)=Nc2ccccc21	-16.4%	–
Cc1ccc2[nH]cc(CCCN3C(=O)c4ccccc4C3=O)c2c1	-3.71%	–
COc1ccc(CCn2c(NCCCN3CCOCC3)nc3c2c(=O)[nH]c(=O)n3C)cc1	-9.49%	–
Cc1nn(C(C)CC(=O)O)c(C)c1C (configuration not stated)	5.41%	–
CC1(C(=O)Nc2cccc3cccnc23)CCN1C(=O)CCC1CCCC1 (configuration not stated)	–	16.4 µM (active)
COc1cccc(CNCCc2c[nH]c3ccccc23)c1OCc1ccccc1F	–	20.6 µM (active)
O=C(CCS(=O)(=O)c1ccccc1)NC1CCCC1	22%	–
O=C(COC(=O)/C=C/c1cccc(Cl)c1)NCc1cccs1	-4.05%	–
COC(=O)c1ccc(S(=O)(=O)N2CCC(c3nc4ccccc4o3)CC2)cc1	-27.1%	–
Cc1cc([N+](=O)[O-])c(-c2ccc(/C=N/n3cnnc3)o2)cc1Cl	-24.4%	–
COc1ccccc1C(=O)Nc1ccc(Nc2ccccc2)cc1	-12.1%	–
O=S(=O)(Nc1ccccc1N1CCOCC1)c1ccc(Cl)s1	–	inactive
C=CCn1c(SCC(=O)NC)nnc1C12CC3CC(CC(C3)C1)C2	-17.5%	–
CCCCOCCCNC(=O)c1ccccc1OCC	-11.3%	–
O=C(CN1C(=O)CSC1=O)N1CCCC(Nc2ccc(F)cc2)C1 (configuration not stated)	-4.21%	–
O=C(COC(=O)COc1cccc(F)c1)NCC1CCCCC1	0.989%	–
Cn1cc(S(=O)(=O)NC(c2ccccc2)c2ccccc2)c(=O)n(C)c1=O	-10.4%	–
CSc1nsc(SCC(=O)Nc2cc(C(=O)O)ccc2C)n1	26.8%	–
CC(=O)c1c(C)[nH]c(C(=O)OCC(=O)Nc2c(C)n(C)n(-c3ccccc3)c2=O)c1C	-30%	–
CCN1CCN(c2c(Cl)cccc2NC(=O)c2ccc(Br)o2)CC1	–	16.4 µM (active)
COC(=O)Cc1c(-c2[nH]c3ccccc3c2CC(=O)OC)[nH]c2ccccc12	–	14.6 µM (active)
Cc1ccc(S(=O)(=O)Cc2cc(-c3ccc(Cl)cc3)no2)cc1	-6.77%	–
O=C(Nc1ccccc1)c1ccco1	13.4%	–
CSc1c(SCc2ccccc2)cnn(Cc2ccccc2)c1=O	-12.4%	–
CCCc1c(C(=O)N/N=C(\C)CCc2ccc(OC)cc2)nnn1-c1nonc1N	15.5%	–
Cc1cccc(C2c3c(n(C)c(=O)n(C)c3=O)N=C3c4ccccc4C(=O)C32)c1 (configuration not stated)	-57.1%	–

Structure (SMILES)	activity change, negative = growth inhibition	Potency
NC(=O)CN1CCCC1c1ccc2c(c1)OCCO2 (configuration not stated)	-8.83%	–
COc1ccccc1CNC(=O)[C@@H]1CCCN1C(=O)[C@@H]1Cc2ccccc2CN1C(=O)OC(C)(C)C	–	16.4 µM (active)
Fc1ccc2nc(-c3ccccc3)nc(SCc3nnc(-c4ccccc4)o3)c2c1	–	23.1 µM (active)
O=C1OC(C(=O)Nc2cccc(Br)c2)Cc2ccccc21 (configuration not stated)	1.96%	–
COc1ccc(N2C(=O)C(Cc3ccccc3)NC2=S)cc1 (configuration not stated)	1.43%	–
Brc1ccc(-c2nn[nH]n2)cc1	-10.9%	–
Cc1nc2ccccc2c(=O)n1-c1ccc(NS(=O)(=O)c2ccc(F)cc2F)cc1	-14.2%	–
CCOc1cc(C2C(C(=O)c3ccco3)=C(O)C(=O)N2Cc2ccccc2)ccc1O (configuration not stated)	-10.7%	–
CN(C)c1ccc(/C=C/c2sc3ccccc3[n+]2C)cc1	–	0.141 µM (active)
COc1ccc([N+](=O)[O-])cc1N(CC(=O)Nc1ccccc1C(=O)N1CCOCC1)S(C)(=O)=O	-1.39%	–
CCN(C(=O)CSc1nnc(-c2ccncc2)o1)c1ccccc1	-1.26%	–
COc1ccc(OCCCON2C(=O)c3ccccc3C2=O)cc1	-0.348%	–
COc1ccccc1N1CCN(c2nc(C)cc(=O)[nH]2)CC1	-10.7%	–
NC1=NN(c2cccc(C(=O)O)c2)C(=O)C1	18%	–
CCc1nn(CC(=O)Nc2cc(C)cc(C)c2)c(=O)c2cc3sccc3n12	–	5.17 µM (active)
CCOc1cc(CO)ccc1OCC(=O)N1CCCCC1	3.17%	–
CCC(C)(C(=O)NC1CCCC1)N(C(=O)CNC(C)=O)c1ccc(C)cc1 (configuration not stated)	-23%	–
CC(C)C1C(=O)N(Cc2cn(CCC3OCCO3)nn2)CCS(=O)(=O)N1Cc1ccc(-c2ccccc2C(F)(F)F)cc1 (configuration not stated)	–	25.9 µM (active)
Cc1ccc2nc3c(cc(C(=O)NC4CCCCC4)c(=N)n3C(C)C)c(=O)n2c1	-10.7%	–
CCC(=O)c1ccc(OCC(O)CN2C(=O)NC(C)(C)C2=O)cc1 (configuration not stated)	5.76%	–
CC(C)(C)C1CCC(NC(=O)c2cnn3c2NC(=C2CC2)C=C3C(F)F)CC1 (configuration not stated)	–	7.94 µM (active)
CC(C)(C)S(=O)(=O)N1Cc2cc(CO)cc(CCO)c2[C@H]1CCO	-7.27%	–
CCOC(=O)c1nnn2c3ccccc3c(=O)n(C)c12	2.33%	–
COc1ccc(NC(=O)C(c2ccccc2)N2Cc3ccccc3C2=O)cc1 (configuration not stated)	-8.19%	–
NC(=O)C[C@@H]1NC(=O)CNC(=O)c2cc([N+](=O)[O-])cc(I)c2NCCC(C(N)=O)NC1=O (some centres not stated)	18.2%	–
CN(c1ccccc1)S(=O)(=O)c1ccc(Cl)c(C(=O)OCC(=O)NCc2ccco2)c1	0.341%	–
